Results as given in PubChem BioAssay.
The source made the active and inactive calls.

tested on: Neuregulin-1 EGF-like domain; experiment: binders of neuregulin-1 EGF-like domain, primary screen, biochemical, small-molecule microarray, 635 nm fluorescence (AID 1081); conditions: small-molecule microarray binding, higher = more signal;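 also: binding of the protein to compounds printed on small-molecule microarray slides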

Row | Compound | composite z-score
1 | C=C(CCCC)/C(=C/C[C@H](OC(C)=O)c1cccc(OCCO)c1)c1cc(C(=O)OC)ccc1OC | 0.131
2 | C=C(COC)/C(=C/C[C@H](OC(=O)c1ccncc1)c1ccc(OCCO)cc1)c1cc(C(=O)OC)ccc1OC | 1.03
3 | NC(=O)NCC#Cc1ccc2c(c1)[C@]1(C(=O)N2)[C@H](C(=O)Nc2nc3ccccc3s2)[C@H]2C(=O)O[C@H](c3ccccc3)[C@H](c3ccccc3)N2[C@@H]1c1ccc(OCCO)cc1 | -0.895
4 | C=CCNC(=O)[C@H]1[C@@H]2C(=O)O[C@@H](c3ccccc3)[C@@H](c3ccccc3)N2[C@@H](c2ccc(O)cc2)[C@]12C(=O)Nc1ccc(C#CC3=CCCCC3)cc12 | 1.18
5 | C=CCC(OC(C)=O)[C@@H]1[C@@H](N(Cc2cccc3ccccc23)C(=O)c2ccc(-c3ccccc3)cc2)c2cc(OCCCO)ccc2N1C(=O)c1ccc2ccccc2n1 (stereo partly drawn) | 0.037
6 | O=C1c2ccccc2[C@](Cc2ccccc2I)(C(=O)O)[C@H](c2ccc(CO)cc2)N1Cc1ccccc1 | 1.23
7 | CC(C)[C@@H](C(=O)O)n1cc(-c2ccccc2)nn1 | 1.08
8 | C/C=C/CN(C(=O)C#Cc1ccccc1)[C@H](CO[Si](C)(C)C(C)(C)C)c1ccccc1 | -0.164
9 | COCCOC(=O)N1C(=O)[C@@]2(c3cc(C#CCCO)ccc31)[C@H](c1ccc(O)cc1)N1[C@H](c3ccccc3)[C@H](c3ccccc3)OC(=O)[C@H]1[C@@H]2C(=O)N1CCc2cc(OC)c(OC)cc2C1 | 1.32
10 | Cc1ccc(S[C@]2(C(=O)NC3CC3)CC(=O)N(Cc3cc(C(F)(F)F)cc(C(F)(F)F)c3)[C@@H]2c2ccc(CO)cc2I)cc1 | 1.27
11 | C[N+](C)(C)CCCC[C@@H]1NC(=O)[C@H]2C[C@@H](C(=O)NCCCCCNC(=O)CS)[C@@H](c3ccc(O)cc3)N2C1=O | 0.745
12 | CC[C@H](C)C(=O)O[C@H]1CC[C@]2(C)C3=C(CCC2C1(C)C)[C@]1(C)CC[C@H]([C@H](C)CCCC(C)C)[C@@]1(C)CC3 (stereo partly drawn) | 0.966
13 | COCCOC(=O)N1C(=O)[C@@]2(c3cc(C#CCC(C(=O)OC)C(=O)OC)ccc31)[C@H](C(=O)N1CCCCCCC1)[C@H]1C(=O)O[C@H](c3ccccc3)[C@H](c3ccccc3)N1[C@@H]2c1ccccc1OCCO | 1.12
14 | C=CCOC(=O)[C@H]1[C@@H]2C(=O)O[C@@H](c3ccccc3)[C@@H](c3ccccc3)N2[C@@H](c2ccc(OCCOC(=O)[C@H]3C[C@H]4C(=O)NCC(=O)N4[C@H]3c3ccc(O)cc3)cc2)[C@]12C(=O)Nc1ccc(I)cc12 | 0.869
15 | CC#CCO[Si](C#CCCCCCC)(C(C)C)C(C)C | 0.439
16 | CC(c1ccccc1)C(O)C1C=CC2C(=O)N(c3ccccc3)C(=O)C2N1Nc1ccc(C#N)cc1 (stereo not drawn) | 1.34
17 | O=C1c2ccccc2[C@@]2(Cc3ccccc3N(Cc3ccccc3)C2=O)[C@H](c2ccc(CO)cc2)N1Cc1ccccc1 | -0.564
18 | CC(C)CNC(=O)[C@@H]1c2ccccc2C(=O)N(CC23CC4CC(CC(C4)C2)C3)[C@H]1c1ccc(CO)cc1 | 0.99

tested on: not listed separately; experiment: FRG1 promoter luciferase signal modulators, primary screen, FRG1 inhibition for FSHD, cell-based, C2C12 myotubes, firefly/Renilla luciferase, luminescence (AID 1084); conditions: higher = more signal, called active from +8 up or from −8 down

Row | Compound | z-score
19 | COCCOC(=O)N1C(=O)[C@@]2(c3cc(C#CCNC(N)=O)ccc31)[C@H](C(=O)NC[C@H](O)c1ccccc1)[C@H]1C(=O)O[C@H](c3ccccc3)[C@H](c3ccccc3)N1[C@@H]2c1ccc(OCCO)cc1 | 0.769 (inactive)
20 | COC(=O)[C@@]1(Cc2ccc(F)cc2)[C@H]2c3cc(C(=O)N(C)C)n(CCn4cc([N+](=O)[O-])nc4C)c3C[C@H]2CN1C(=O)c1ccccc1 | 1.26 (inactive)
21 | CN(C)CCCCNC(=O)[C@H]1C[C@H]2C(=O)N[C@@H](Cc3ccccc3)C(=O)N2[C@H]1c1cccc(OCCO)c1 | 3.32 (inactive)
22 | CCCCN1CC=CC23O[C@@H]4/C=C\CCC(C)OC(=O)C4[C@H]2C(=O)N(C(C)CO)[C@@H]3C1=O (stereo partly drawn) | -0.3 (inactive)
23 | CCCCC(=C=CC[C@@H](O)c1cccc(OCCO)c1)CCO | -0.225 (inactive)
24 | CN1C=C(C(=O)OCCS(C)(=O)=O)C(C(=O)OCCS(C)(=O)=O)=CC(CCCO)=CC1c1ccc(CN2CCCC2)cc1 (stereo not drawn) | 0.226 (inactive)
25 | C#CCN(C/C=C/c1ccccc1)[C@H](CO[Si](C)(C)C(C)(C)C)c1ccccc1 | -1.27 (inactive)
26 | O=C1O[C@H](c2ccccc2)[C@H](c2ccccc2)N2[C@H]1[C@@H](C(=O)N1CCN(c3ncccn3)CC1)[C@]1(C(=O)Nc3ccccc31)[C@H]2c1ccc(O)cc1 | 1.07 (inactive)
27 | [N-]=[N+]=NCc1ccccc1[C@@H]1OC(c2ccc(OCCCO)cc2)=N[C@]1(Cc1ccccc1)C(=O)NCc1ccccc1 | -2.16 (inactive)
28 | C=CCOC(=O)[C@H]1[C@@H]2C(=O)O[C@@H](c3ccccc3)[C@@H](c3ccccc3)N2[C@@H](c2ccc(OCCOC(=O)[C@@H]3C[C@@H]4C(=O)N[C@@H](CC(C)C)C(=O)N4[C@@H]3c3ccc(O)cc3)cc2)[C@]12C(=O)Nc1ccc(I)cc12 | -1.13 (inactive)
29 | CC(C)CNC(=O)[C@@]1(C)c2ccccc2C(=O)N(Cc2cc(F)cc(C(F)(F)F)c2)[C@H]1c1ccc(CO)cc1 | -1.48 (inactive)
30 | NCCCC[C@@H]1NC(=O)[C@H]2C[C@@H](C(=O)O)[C@@H](c3cccc(OCCO)c3)N2C1=O | 0.805 (inactive)
31 | CC(C)C[C@@H]1NC(=O)[C@H]2C[C@@H](C(=O)NCCCCCNC(=O)CS)[C@@H](c3ccc(O)cc3)N2C1=O | -0.232 (inactive)
32 | CO[C@H]1O[C@H](CO)[C@@H](OC(=O)Nc2ccccc2)[C@@H]2OC(=O)[C@H](Cc3ccccc3)C/C=C/C[C@@H](Cc3ccccc3)C(=O)O[C@@H]12 | -1.64 (inactive)
33 | CC(C)CNC(=O)[C@@H]1c2ccccc2C(=O)N(Cc2ccccc2Cl)[C@H]1c1ccc(CO)cc1 | -1.38 (inactive)
34 | CCc1cccc(NC(=O)O[C@H]2[C@H](OC(=O)Nc3ccc4c(c3)OCO4)[C@H](OC(=O)Nc3ccc4c(c3)OCO4)[C@@H](OC)O[C@@H]2CO)c1 | 4.53 (inactive)
35 | CCN(CC)c1ccc(N2CC=CC34O[C@@H]5C=CCOC(=O)[C@@H]5[C@H]3C(=O)N(CCCO)[C@@H]4C2=O)cc1 (stereo partly drawn) | 0.275 (inactive)
36 | C=C(CCCC)/C(=C/C[C@H](OC(C)=O)c1cccc(OCCO)c1)c1cc(C(=O)OC)ccc1OC | -0.502 (inactive)

Row | Compound | z-score
37 | C=C(COC)/C(=C/C[C@H](OC(=O)c1ccncc1)c1ccc(OCCO)cc1)c1cc(C(=O)OC)ccc1OC | -0.992 (inactive)
38 | NC(=O)NCC#Cc1ccc2c(c1)[C@]1(C(=O)N2)[C@H](C(=O)Nc2nc3ccccc3s2)[C@H]2C(=O)O[C@H](c3ccccc3)[C@H](c3ccccc3)N2[C@@H]1c1ccc(OCCO)cc1 | 2.13 (inactive)
39 | C=CCNC(=O)[C@H]1[C@@H]2C(=O)O[C@@H](c3ccccc3)[C@@H](c3ccccc3)N2[C@@H](c2ccc(O)cc2)[C@]12C(=O)Nc1ccc(C#CC3=CCCCC3)cc12 | -0.195 (inactive)
40 | C=CCC(OC(C)=O)[C@@H]1[C@@H](N(Cc2cccc3ccccc23)C(=O)c2ccc(-c3ccccc3)cc2)c2cc(OCCCO)ccc2N1C(=O)c1ccc2ccccc2n1 (stereo partly drawn) | -0.612 (inactive)
41 | O=C1c2ccccc2[C@](Cc2ccccc2I)(C(=O)O)[C@H](c2ccc(CO)cc2)N1Cc1ccccc1 | -1.1 (inactive)
42 | CC(C)[C@@H](C(=O)O)n1cc(-c2ccccc2)nn1 | 0.736 (inactive)
43 | C/C=C/CN(C(=O)C#Cc1ccccc1)[C@H](CO[Si](C)(C)C(C)(C)C)c1ccccc1 | -3.24 (inactive)
44 | COCCOC(=O)N1C(=O)[C@@]2(c3cc(C#CCCO)ccc31)[C@H](c1ccc(O)cc1)N1[C@H](c3ccccc3)[C@H](c3ccccc3)OC(=O)[C@H]1[C@@H]2C(=O)N1CCc2cc(OC)c(OC)cc2C1 | -0.994 (inactive)
45 | Cc1ccc(S[C@]2(C(=O)NC3CC3)CC(=O)N(Cc3cc(C(F)(F)F)cc(C(F)(F)F)c3)[C@@H]2c2ccc(CO)cc2I)cc1 | 0.528 (inactive)
46 | C[N+](C)(C)CCCC[C@@H]1NC(=O)[C@H]2C[C@@H](C(=O)NCCCCCNC(=O)CS)[C@@H](c3ccc(O)cc3)N2C1=O | -1.04 (inactive)
47 | CC[C@H](C)C(=O)O[C@H]1CC[C@]2(C)C3=C(CCC2C1(C)C)[C@]1(C)CC[C@H]([C@H](C)CCCC(C)C)[C@@]1(C)CC3 (stereo partly drawn) | 0.169 (inactive)
48 | COCCOC(=O)N1C(=O)[C@@]2(c3cc(C#CCC(C(=O)OC)C(=O)OC)ccc31)[C@H](C(=O)N1CCCCCCC1)[C@H]1C(=O)O[C@H](c3ccccc3)[C@H](c3ccccc3)N1[C@@H]2c1ccccc1OCCO | 0.158 (inactive)
49 | C=CCOC(=O)[C@H]1[C@@H]2C(=O)O[C@@H](c3ccccc3)[C@@H](c3ccccc3)N2[C@@H](c2ccc(OCCOC(=O)[C@H]3C[C@H]4C(=O)NCC(=O)N4[C@H]3c3ccc(O)cc3)cc2)[C@]12C(=O)Nc1ccc(I)cc12 | -1.35 (inactive)
50 | CC#CCO[Si](C#CCCCCCC)(C(C)C)C(C)C | -0.524 (inactive)
51 | CC(c1ccccc1)C(O)C1C=CC2C(=O)N(c3ccccc3)C(=O)C2N1Nc1ccc(C#N)cc1 (stereo not drawn) | -0.948 (inactive)
52 | O=C1c2ccccc2[C@@]2(Cc3ccccc3N(Cc3ccccc3)C2=O)[C@H](c2ccc(CO)cc2)N1Cc1ccccc1 | 0.161 (inactive)
53 | CC(C)CNC(=O)[C@@H]1c2ccccc2C(=O)N(CC23CC4CC(CC(C4)C2)C3)[C@H]1c1ccc(CO)cc1 | -1.49 (inactive)
